Measured values published in the supplement of paper PMC12669032.

Columns and labels:
Experiment in all cases: growth AUC relative to DMSO control (median of replicates) (fraction); higher = more growth (less inhibition), active = hit call of the paper
Conditions in all cases: 20 µM; 24 h;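 active = AUC reduced over 20% with Padj below 0.05 in at least 2 of 3 replicates; inactive = otherwise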
[1] = system: Coprococcus comes
In short: (§1)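 Gut bacterial monocultures were grown anaerobically at 37 °C in mGAM from a starting OD600 of 0.05 with 20 µM compound (1% DMSO), in round-bottom 96-well plates under pierced gas-permeable seals, and OD600 was read hourly for 24 h. With the minimum OD set to 0, area under the growth curve was normalised to the plate median of solvent-only wells, or to row and column medians on the industrial chemical plate. Each value is the median of three biological replicates grown on separate days.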

[2] = system: Escherichia coli ED1a
In short: as §1

[3] = system: Escherichia coli IAI1
In short: as §1

[4] = system: Eubacterium rectale
In short: as §1

[5] = system: Fusobacterium nucleatum subsp. animalis
In short: as §1

[6] = system: Lactobacillus gasseri
In short: as §1

[7] = system: Lactobacillus paracasei
In short: as §1

[8] = system: Odoribacter splanchnicus
In short: as §1

[9] = system: Parabacteroides distasonis
In short: as §1

[10] = system: Parabacteroides merdae
In short: as §1

[11] = system: Roseburia intestinalis
In short: as §1

[12] = system: Streptococcus salivarius
In short: as §1

Measured: growth AUC

CC(C)(C)[C@@H](O)[C@@H](Cc1ccc(Cl)cc1)n1cncn1 (mixture of isomers)
inactive: [1] 0.994 | [2] 1 | [3] 0.986 | [4] 1.02 | [5] 0.975 | [6] 0.913 | [7] 0.954 | [8] 1.13 | [9] 0.983 | [10] 0.911 | [11] 0.963 | [12] 0.95

O=C(O)COc1ccc(Cl)c2cccnc12
inactive: [1] 0.997 | [2] 1.05 | [3] 1.04 | [4] 1.02 | [5] 1.11 | [6] 1.07 | [7] 1.01 | [8] 1.01 | [9] 1 | [10] 1 | [11] 0.963 | [12] 1.05

COc1cc(OC)nc(NC(=O)NS(=O)(=O)Nc2ccccc2C(=O)C2CC2)n1
inactive: [1] 0.952 | [2] 1 | [3] 0.978 | [4] 0.807 | [5] 0.97 | [6] 1.07 | [7] 1.01 | [8] 0.963 | [9] 0.964 | [10] 0.913 | [11] 1.1 | [12] 0.955

CCOc1ccc(NC(=O)OC(C)C)cc1OCC
active: [8] 0.722
inactive: [1] 0.942 | [2] 1.01 | [3] 1.04 | [4] 1.21 | [5] 1.09 | [6] 0.99 | [7] 0.835 | [9] 0.989 | [10] 0.998 | [11] 1 | [12] 0.975

CC(C)(CO)C(O)(CCc1ccc(Cl)cc1)Cn1cncn1 (centres undefined)
inactive: [1] 0.989 | [2] 1.03 | [3] 0.999 | [4] 1.1 | [5] 1 | [6] 0.88 | [7] 1.04 | [8] 0.979 | [9] 0.88 | [10] 0.985 | [11] 0.935 | [12] 0.987

C/C=C/C(=O)Oc1c(C(C)CCCCCC)cc([N+](=O)[O-])cc1[N+](=O)[O-] (mixture of isomers)
inactive: [1] 0.509 | [2] 0.976 | [3] 0.985 | [5] 0.94 | [8] 0.679 | [11] 0.809
active: [4] 0.665 | [6] 0.273 | [7] 0.41 | [9] 0.288 | [10] 0.00823 | [12] 0.301

CS(=O)(=O)c1ccc(C(=O)C2C(=O)C(O)CC(O)C2=O)c(Cl)c1COCC(F)(F)F (centres undefined)
inactive: [1] 1 | [2] 0.988 | [3] 0.972 | [4] 0.798 | [5] 1.02 | [6] 1.02 | [7] 0.987 | [8] 0.98 | [9] 1.03 | [10] 0.998 | [11] 1.03 | [12] 1.03

COC(=O)[C@@H](C)Oc1ccc(Oc2ncc(C(F)(F)F)cc2Cl)cc1
inactive: [1] 1.02 | [2] 1.02 | [3] 1.01 | [4] 1.05 | [5] 1.06 | [6] 0.889 | [7] 1.04 | [8] 0.946 | [9] 0.913 | [10] 1.01 | [11] 1 | [12] 0.984

S=C([S-])NCCNC(=S)[S-].[Mn+2]
inactive: [1] 0.998 | [2] 1.03 | [3] 1.03 | [4] 1.02 | [5] 1.04 | [6] 0.994 | [7] 1.16 | [8] 1.06 | [9] 1.02 | [10] 1.03 | [11] 0.96 | [12] 1.07

COCCOc1ccccc1S(=O)(=O)NC(=O)Nc1nc(OC)nc(OC)n1
inactive: [1] 0.987 | [2] 0.959 | [3] 0.97 | [4] 0.983 | [5] 0.983 | [6] 0.88 | [7] 1.02 | [8] 1.08 | [9] 0.978 | [10] 0.94 | [11] 0.907 | [12] 0.98

CC1(C)C(=O)Oc2ccc(OS(C)(=O)=O)cc21
inactive: [1] 0.992 | [2] 0.984 | [3] 1.01 | [4] 1.03 | [5] 1.1 | [6] 0.983 | [7] 0.965 | [8] 0.993 | [9] 1.01 | [10] 0.979 | [11] 1.02 | [12] 1.02

COCC(=O)N(c1c(C)cccc1C)C(C)C(=O)O (centres undefined)
inactive: [1] 1.01 | [2] 1 | [3] 1.01 | [4] 1.09 | [5] 1.15 | [6] 1.04 | [7] 1.02 | [8] 1.01 | [9] 1.01 | [10] 1.05 | [11] 1.01 | [12] 1.01

O=C(Oc1ccccc1)n1c(C(F)(F)F)nc2cc(Cl)c(Cl)cc21
inactive: [1] 1.03 | [5] 0.71
active: [2] 0.704 | [3] 0.588 | [4] 0.635 | [6] 0.431 | [7] 0.688 | [8] 0.0297 | [9] 0.106 | [10] 0.144 | [11] 0.797 | [12] 0.342

O=C(O)COc1cc(N2C(=O)C3=C(CCCC3)C2=O)c(F)cc1Cl
inactive: [1] 1.01 | [2] 1.01 | [3] 1 | [4] 1.03 | [5] 1.02 | [6] 0.967 | [7] 1.05 | [8] 1.03 | [9] 1.03 | [10] 1.04 | [11] 0.987 | [12] 0.977

O=C(O)COc1ccc(Cl)cc1CO
inactive: [1] 0.999 | [2] 0.964 | [3] 1.01 | [4] 1.05 | [5] 0.931 | [6] 0.852 | [7] 0.993 | [8] 0.96 | [9] 0.91 | [10] 0.978 | [11] 0.945 | [12] 0.932

COC(=O)CC(NC(=O)[C@@H](NC(=O)OC(C)C)C(C)C)c1ccc(Cl)cc1 (some centres undefined)
inactive: [1] 0.954 | [2] 1.02 | [3] 0.986 | [4] 0.993 | [5] 1.11 | [6] 1.01 | [7] 0.992 | [8] 0.87 | [9] 0.954 | [10] 1.01 | [11] 0.975 | [12] 0.953

CC(C)NS(=O)(=O)NC(=O)c1cc(-n2c(=O)cc(C(F)(F)F)[nH]c2=O)c(F)cc1Cl
inactive: [1] 0.998 | [2] 1.02 | [3] 1.03 | [4] 1.01 | [5] 1.03 | [6] 0.974 | [7] 0.991 | [8] 0.977 | [9] 1.05 | [10] 0.983 | [11] 1 | [12] 1

S=C([S-])NCCNC(=S)[S-].S=C([S-])NCCNC(=S)[S-].[Mn+2].[Zn+2]
inactive: [1] 0.99 | [2] 0.996 | [3] 1.03 | [4] 1.22 | [5] 1.06 | [6] 1.03 | [7] 1.08 | [8] 0.967 | [9] 1.01 | [10] 1.01 | [11] 0.999 | [12] 1.03

CC(C)(NC(=O)NCc1ccccc1Cl)c1ccccc1
inactive: [1] 1.02 | [2] 1.04 | [3] 1.03 | [4] 1.03 | [5] 1.02 | [6] 0.978 | [7] 0.986 | [8] 1.05 | [9] 1.02 | [10] 0.994 | [11] 1.09 | [12] 1

CO/N=C(/C(=O)O)c1ccccc1CO/N=C(\C)c1cccc(C(F)(F)F)c1
inactive: [1] 0.977 | [2] 0.986 | [3] 0.979 | [4] 1.07 | [5] 1.04 | [6] 0.948 | [7] 1.02 | [8] 0.775 | [9] 0.985 | [10] 0.99 | [11] 1.01 | [12] 0.915

O.O.O=[N+]([O-])c1ccc([O-])cc1.[Na+]
inactive: [1] 1.09 | [2] 1.05 | [3] 1.01 | [4] 0.918 | [5] 0.968 | [6] 1.01 | [7] 1.04 | [8] 0.85 | [9] 0.971 | [10] 0.994 | [11] 0.999 | [12] 1.05

CC(C)OC(=O)[C@@H](C)N(C(=O)c1ccccc1)c1ccc(F)c(Cl)c1
inactive: [1] 1.05 | [2] 1.03 | [3] 1 | [4] 1.27 | [5] 1.1 | [6] 0.933 | [7] 1.09 | [8] 0.977 | [9] 1 | [10] 1.01 | [11] 0.999 | [12] 1
